According to PubChem BioAssay (NCI):
Compounds without any hit were thinned out: in the full panel of roughly 79,000, 15% have a hit. Activity calls are given as the source filed them. No stated cut-off is given here; in the data, active means growth inhibition above about 70%; inactive means the rest.

Test: NCI Yeast Anticancer Drug Screen. Data for the cln2 rad14 strain (AID 165);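 further: 0% = growth equal to vehicle treated cultures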
Conditions: S. cerevisiae cln2 rad14 strain, at 5.0 µM (retest, dose inferred, filed as 0.5), hits give high values
In short: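 Yeast strain cln2 rad14, bearing defects in cell cycle control and DNA repair, serves as the test system; values reflect growth inhibition compared with vehicle.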
In the case of `NS(=O)(=O)c1ccc(N=Cc2c3ccccc3nc3cc(Cl)ccc23)cc1`, the growth inhibition is reported as 3% (inactive). With `Nc1ccc(O)c(=O)cc1` the growth inhibition was -2% (inactive). For `Oc1ccc[nH]c1=S`, the growth inhibition was 8% (inactive). For `COc1cccc2c1C(=O)c1c(O)c3c(c(O)c1C2=O)C[C@@](O)(/C(C)=N/NC(=O)c1ccc(Cl)c(Cl)c1)C[C@@H]3OC1CC(N)C(O)C(C)O1` (stereo partly drawn), the growth inhibition was 5% (inactive). With `O=C1c2ccccc2C(=O)c2c1ccc(O)c2O.[Cu]` the growth inhibition was 26% (inactive). For `CCC(=O)C(C(=O)CC)c1c(OC(=O)c2ccccc2)ccc(O)c1C(=O)OC`, the growth inhibition was -5% (inactive). With `CC(C)CCCC(C)C1CCC2(C)C3=CCC4C(C)(CCC(O)C4(C)C)C3=CCC12C` (stereo not drawn) the growth inhibition was -8% (inactive). With `CCNC(=O)COc1ccc(Cl)cc1Cl` the growth inhibition was 7% (inactive). With `CCN1CCC(O)(/C=C/c2ccc(Cl)c(Cl)c2)C(C(=O)/C=C/c2ccc(Cl)c(Cl)c2)C1` (stereo not drawn) the growth inhibition was 99% (active). In the case of `Nc1ccc(-c2ccc(N)cc2S(=O)(=O)O)c(S(=O)(=O)O)c1`, the growth inhibition is reported as -2% (inactive). With `COc1ccc2c(c1)CCc1c(-c3noc4c3CCc3cc(OC)ccc3-4)noc1-2` the growth inhibition was 11% (inactive). With `Cc1ccc(NC(=S)N(CCC#N)C2CCCCC2)cc1C` the growth inhibition was -2% (inactive). For `COc1ccc2c(c1)CC1c3c(ccc(OC)c3O)CC2N1C` (stereo not drawn), the growth inhibition was -24% (inactive). In the case of `CCN(CC)CCCC(C)Nc1c2ccccc2nc2c(C)cc(Br)cc12` (stereo not drawn), the growth inhibition is reported as 19% (inactive). In the case of `O=C(O)c1cc2ccc3cccc4ccc(c1)c2c34`, the growth inhibition is reported as -4% (inactive). For `CCOC(=O)NC(=S)Nc1ccsc1`, the growth inhibition was 0% (inactive). With `CC(C)CCC(C)(C)c1cc(O)ccc1O` the growth inhibition was 14% (inactive). For `COc1ccc(C(c2cc3c(cc2O)OCO3)N2CCOCC2)c(OC)c1OC` (stereo not drawn), the growth inhibition was -6% (inactive). For `CCOC(=O)C1=C(C)NC(C)=C(C(=O)OCC)C1c1c(-c2ccccc2)noc1C`, the growth inhibition was 0% (inactive). In the case of `O=C(CCl)Oc1ccc(Sc2ccc(OC(=O)CCl)cc2)cc1`, the growth inhibition is reported as 13% (inactive). With `Nc1ccc2[nH]c3ccccc3c2c1` the growth inhibition was -5% (inactive).

Same assay, conditions: S. cerevisiae cln2 rad14 strain, at 50.0 µM (retest, dose inferred, filed as 5.0), hits give high values
In the case of `CCCCCCCCCCCCCCCBr`, the growth inhibition is reported as -5% (inactive). With `CCCCCCCCCCCC(=O)OCC(C)C` the growth inhibition was -11% (inactive). With `O[Si](O)(c1ccccc1)c1ccccc1` the growth inhibition was 88% (active). For `O=C(c1ccccc1)C(C(=O)c1ccccc1)c1ccc2ccccc2n1`, the growth inhibition was 1% (inactive). With `O=C1C=CC(=O)N1c1ccccc1[N+](=O)[O-]` the growth inhibition was 99% (active). With `CCCCCCCCCCCC(O)=C1C(=O)CC(O)CC1=O` (stereo not drawn) the growth inhibition was 91% (active). For `OCCc1cccc2ccc3ccccc3c12`, the growth inhibition was 59% (inactive). For `O=C1C(=O)C(Cl)=C(Cl)C(Cl)=C1Cl`, the growth inhibition was 98% (active). In the case of `O=C1C=CC2C(=O)c3ccccc3C(=O)C2=C1` (stereo not drawn), the growth inhibition is reported as 71% (active). In the case of `O=C(N(c1ccc(Cl)cc1)c1ccc(Cl)cc1)C(Cl)(Cl)Cl`, the growth inhibition is reported as 65% (inactive). With `COc1cccc2c1S(=O)(=O)C(c1ccccc1)=CC2=O` the growth inhibition was 98% (active). With `COc1cc(-c2nn3c(=O)n(-c4ccc(Cl)cc4)c(=O)nc3s2)cc(OC)c1OC` the growth inhibition was -7% (inactive). For `O=[N+]([O-])C1(CO)COC(CCc2ccccc2)OC1` (stereo not drawn), the growth inhibition was 3% (inactive). In the case of `COc1ccc(C(=O)CCc2c[nH]c3ccccc23)c(O)c1`, the growth inhibition is reported as 72% (active). With `CC/C(=C(\CC)c1ccc(OCCN2CCOCC2)cc1)c1ccc(OCCN2CCOCC2)cc1` the growth inhibition was 64% (inactive). For `CCCCCCCCCCCN1C(=O)c2ccccc2S1(=O)=O`, the growth inhibition was 34% (inactive). In the case of `CCCCCCCCCCCC(=O)NN`, the growth inhibition is reported as 65% (inactive). For `CCN1CCC(O)(/C=C/c2ccccc2)C(C(=O)/C=C/c2ccccc2)C1` (stereo not drawn), the growth inhibition was 74% (active). With `NC(=S)NNCCC(=O)Nc1ccccc1C(F)(F)F` the growth inhibition was 7% (inactive). In the case of `NS(=O)(=O)c1ccc(N=Cc2c3ccccc3nc3cc(Cl)ccc23)cc1`, the growth inhibition is reported as 12% (inactive). For `Nc1ccc(O)c(=O)cc1`, the growth inhibition was 0% (inactive). For `Oc1ccc[nH]c1=S`, the growth inhibition was -4% (inactive). For `COc1cccc2c1C(=O)c1c(O)c3c(c(O)c1C2=O)C[C@@](O)(/C(C)=N/NC(=O)c1ccc(Cl)c(Cl)c1)C[C@@H]3OC1CC(N)C(O)C(C)O1` (stereo partly drawn), the growth inhibition was 98% (active). In the case of `O=C1c2ccccc2C(=O)c2c1ccc(O)c2O.[Cu]`, the growth inhibition is reported as 91% (active). In the case of `CCC(=O)C(C(=O)CC)c1c(OC(=O)c2ccccc2)ccc(O)c1C(=O)OC`, the growth inhibition is reported as -5% (inactive). In the case of `CC(C)CCCC(C)C1CCC2(C)C3=CCC4C(C)(CCC(O)C4(C)C)C3=CCC12C` (stereo not drawn), the growth inhibition is reported as 84% (active). With `CCNC(=O)COc1ccc(Cl)cc1Cl` the growth inhibition was 13% (inactive).
